This is one part of a sample in which hits are shown more often than they occur.
RECQ1 inh-1: qHTS Assay for Inhibitors of RecQ-Like Dna Helicase 1 (RECQ1); RECQ1 DNA unwinding, red fluorescence kinetic read; Potency, µM (series often up to 57.3 µM), inactives show top-dose activity, negative = inhibition, hits mostly inhibitors; 240,000 tested, 0.54% active; AID 2549, 2010;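 further: plate controls were vehicle for no effect and no enzyme for full effect; nearly all actives have a fitted effect of over 30% in size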
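RECQ1T1 50 nM; forked duplex (20 bp + 30-nt ss tails) 200 nM, ATP 2 mM final; pH 8.0, 2 mM MgCl2, 2.5 ug/ml poly(dI-dC); 15 min compound preincubation; discontinuous kinetic read over 2 h at RT.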
JMJD2E inh: qHTS Assay for Inhibitors of Human Jumonji Domain Containing 2E (JMJD2E). Lysine-specific demethylase 4E (Homo sapiens), B2RXH2. JMJD2E catalytic domain, FDH-coupled NADH fluorescence (FDH is formaldehyde dehydrogenase). Potency, µM (highest dose often 57.1 µM), inactives show at the highest dose activity change, negative = inhibition, usual class: inhibitors. 230,000 tested, 1.6% active; active means well fitted inhibition curve with a large enough effect, not every such curve was filed as active; inconclusive means small, poorly fitted or top-dose-only effect, or another doubt; inactive means no such curve, though single readings can be large or run the other way;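 further: 0% = wells with enzyme and -100% = buffer wells without enzyme; nearly all actives have a fitted effect of over 50% in size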
L3MBTL1 inh: qHTS Assay for the Inhibitors of L3MBTL1; Lethal(3)malignant brain tumor-like protein 1 (Homo sapiens), Q9Y468; AlphaScreen L3MBTL1–H3K9me1 peptide binding; Potency, µM (series often up to 57.1 µM), for the others: top-dose activity, negative = inhibition, hits mostly inhibitors; 230,000 tested, 0.66% active; AID 485360, 2010; further: nearly all actives have a fitted effect of over 60% in size
Target sequence (Q9Y468 whole entry, looked up): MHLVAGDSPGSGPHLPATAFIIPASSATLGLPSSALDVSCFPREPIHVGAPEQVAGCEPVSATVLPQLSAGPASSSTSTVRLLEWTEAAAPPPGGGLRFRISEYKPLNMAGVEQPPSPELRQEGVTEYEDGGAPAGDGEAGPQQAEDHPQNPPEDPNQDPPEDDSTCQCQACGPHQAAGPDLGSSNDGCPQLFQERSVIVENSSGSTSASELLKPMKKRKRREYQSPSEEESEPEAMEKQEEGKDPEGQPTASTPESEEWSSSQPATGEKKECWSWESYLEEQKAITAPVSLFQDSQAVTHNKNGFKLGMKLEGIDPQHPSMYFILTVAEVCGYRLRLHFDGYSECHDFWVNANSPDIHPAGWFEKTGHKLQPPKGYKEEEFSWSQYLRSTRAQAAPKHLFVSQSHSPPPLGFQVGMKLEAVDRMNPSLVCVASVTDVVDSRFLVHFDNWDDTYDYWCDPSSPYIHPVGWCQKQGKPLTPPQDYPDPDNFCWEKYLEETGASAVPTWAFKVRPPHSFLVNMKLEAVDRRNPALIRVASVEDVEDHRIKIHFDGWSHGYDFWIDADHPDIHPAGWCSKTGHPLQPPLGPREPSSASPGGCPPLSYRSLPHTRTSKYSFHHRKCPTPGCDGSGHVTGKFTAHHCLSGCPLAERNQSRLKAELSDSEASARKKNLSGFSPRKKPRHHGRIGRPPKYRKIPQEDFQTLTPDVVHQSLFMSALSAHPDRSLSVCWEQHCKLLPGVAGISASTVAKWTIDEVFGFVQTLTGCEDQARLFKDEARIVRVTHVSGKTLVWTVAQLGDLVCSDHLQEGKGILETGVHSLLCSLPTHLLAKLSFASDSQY
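L3MBTL1 50 nM + b-AHA-H3(1-15)K9me1 75 nM, 30 min RT; compound added, 30 min RT; streptavidin donor/Ni-chelate acceptor beads 10 ug/mL each final, 30 min RT dark; AlphaScreen read.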
APEX1 inh: qHTS Assay for Inhibitors of the Human Apurinic/apyrimidinic Endonuclease 1 (APE1); recombinant APE1, TAMRA/BHQ-2 abasic DNA cleavage fluorescence; Potency, µM (doses to about 65.8 µM), without a hit: at the top dose activity change, negative = inhibition, usual class: inhibitors; 350,000 tested, 0.35% active;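 further: plate controls were vehicle for no effect and reference inhibitor for full effect; nearly all actives have a fitted effect of over 55% in size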
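Compound pre-exposure to 0.75 nM APE1, 15 min at ambient temperature. Reaction initiated with 50 nM TAMRA/BHQ-2 THF substrate, read immediately in kinetic mode, 525 nm excitation, 598 nm emission.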
BLM inh: qHTS Assay for Inhibitors of Bloom's syndrome helicase (BLM); AID 2528, 2010; 350,000 tested, 0.2% active; RecQ-like DNA helicase BLM (Homo sapiens), P54132; recombinant BLM DNA unwinding, fluorescence dequenching; Potency, µM (titrated, usually from 56.1 µM), inactives show at the top dose activity change, negative = inhibition, most hits filed as inhibitors;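 further: plate controls were vehicle for no effect and no enzyme for full effect; nearly all actives have a fitted effect of over 35% in size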
RECQ1 conf: Confirmation qHTS Assay for Inhibitors of RecQ-Like Dna Helicase 1 (RECQ1) | shares compounds with RECQ1 inh-1 | RECQ1 helicase DNA unwinding, fluorescence | Potency, µM (top dose mostly 229 µM), without a hit: at the highest dose activity change, negative = inhibition, most hits filed as inhibitors | 610 tested, 28% active; further: nearly all actives have a fitted effect of over 45% in size
RECQ1 ADP FP: Counterscreen for RECQ1 Inhibitors: ADP Fluorescence Polarization Displacement Assay; shares compounds with RECQ1 inh-1; ADP fluorescence polarization displacement counterscreen; Potency, µM (top dose mostly 228 µM), inactives show at the highest dose activity change, negative = inhibition, most hits filed as inhibitors; 530 tested, 27% active; AID 2711, 2010; further: nearly all actives have a fitted effect of over 45% in size
RECQ1 inh-2: Confirmation qHTS Assay for Inhibitors of RecQ-Like Dna Helicase 1 (RECQ1) - Round 2 Cherry Picks; recombinant RECQ1 DNA unwinding, red fluorescence; 1,100 tested, 15% active; shares compounds with RECQ1 inh-1; Potency, µM (series often up to 119 µM), without a hit: top-dose activity, negative = inhibition, usual class: inhibitors; further: nearly all actives have a fitted effect of over 50% in size
Active calls of the source: *; i = inactive; ? = inconclusive; . = no result given; [ ] = another dose, or the depositor's remark. Unless noted, the call rests on the fitted dose curve; in most records, active means well fitted curve in the direction sought with a large enough effect; inconclusive means small, poorly fitted or top-dose-only effect, or another doubt; inactive means no such curve, though single readings can be large; an effect the other way counts as inactive or inconclusive. Unless noted, on the % scale 0 is the no-effect control and ±100 the full control effect; potency means the concentration at half of the fitted maximal effect.

SMILES | RECQ1 inh-1 | JMJD2E inh | L3MBTL1 inh | APEX1 inh | BLM inh | RECQ1 inh-2 | others
CCOC(=O)c1sc(-c2ccc(Br)cc2)cc1N | 31.6µM* | ? | 32.7% | 24.8% | -14.0% | -18.0%
CC(N=C1CC(C)(C)CC(=O)/C1=C(/O)CCCN1C(=O)c2ccccc2C1=O)C(=O)O (centres undefined) | -1.0% | -0.2% | . | -5.0% | 1.4% | . | RECQ1 conf=10.9%;RECQ1 ADP FP=?
C=CC[C@@H](CC(=O)N(CCO)Cc1ccccc1)C(=O)N[C@H](COC(=O)[C@@H](CC=C)Cc1ccc(F)cc1)C(C)(C)C | . | . | 5.7% | -22.9% | . | .
COc1ccc(-c2cc3nc(-c4ccccc4)cc(N4CCCC(O)C4)n3n2)cc1 (centres undefined) | ? | ? | 38.4% | 5.5% | -11.6% | -11.4%
O=C(Nc1nnc(COc2ccccc2F)s1)Nc1ccccc1F | 1.3% | -0.4% | . | 4.6% | 0.8% | .
CC1CCN(C(=O)COC(=O)c2cccc(NS(=O)(=O)c3ccccc3)c2)CC1 | . | . | -2.6% | -4.7% | . | .
O=C1c2cccc([N+](=O)[O-])c2C(=O)N1c1ccccc1 | -8.0% | 2.9% | 8.9% | 10.9% | -0.1% | .
COc1ccccc1N1C(=O)CC(N2CCc3ccccc32)C1=O (centres undefined) | ? | ? | ? | ? | -3.8% | -5.3%
CC1=CCC2C(=O)N(C(C)c3ccccc3)C(=O)C2C1 (centres undefined) | -14.3% | -8.9% | . | 8.6% | 0.0% | .
Cc1cc(C)c(S(=O)(=O)/N=C2\C=C(NS(=O)(=O)c3ccccc3)C(=O)c3ccccc32)c(C)c1 | . | . | . | -20.1% | -11.8% | .
Cc1ccccc1N1C(=O)CC(N2CCC(C(N)=O)CC2)C1=O (centres undefined) | 8.9% | 1.7% | . | -0.2% | -1.8% | .
CCOC(=O)C1=C(O)/C(=C/c2cc(OC)c(O)c(OC)c2)SC1=Nc1ccc(OC)cc1 | 14.1µM* | 1.4% | -5.5% | ? | -5.7% | ?
Cn1cnnc1Sc1ccc(/C=C(\CC(=O)O)c2nc3ccccc3s2)cc1[N+](=O)[O-] | -4.6% | -1.7% | 1.4% | -1.6% | -6.6% | . | RECQ1 conf=-9.8%;RECQ1 ADP FP=-11.0%
Cc1ccc(Cn2c(=S)[nH]c3ccc(N4CCOCC4)cc3c2=O)o1 | 17.8µM* | ? | -9.4%[11.4 µM] | ? | -28.9% | . | RECQ1 conf=?;RECQ1 ADP FP=50.1µM*
NC(=O)c1sc2nc(-c3ccccc3)ccc2c1N | . | . | 0.5% | 3.6% | 0.7% | .
CCOC(=O)C1=C(CSc2nc(-c3ccccc3)ccc2C#N)OC(N)=C(C#N)C1c1cccnc1 (centres undefined) | -21.6% | -8.6% | . | -2.6% | -7.6% | .
CCOC(=O)Cc1cc(=O)n2[nH]c(C)c(-c3ccccc3)c2n1 | 35.5µM* | ? | 3.9% | -5.1% | -2.3% | -18.5%
CC(=O)C1=C(C)NC(SCC(N)=O)=C(C#N)C1c1cccs1 (centres undefined) | -2.1% | ? | . | 4.9% | -3.1% | .
CCc1ccccc1OCC(=O)N(CC)CC(=O)NCc1ccc(F)cc1 | -2.2% | 0.8% | -6.5% | -5.0% | 5.8% | .
Cc1cc(=O)c2c(O)c(O)ccc2o1 | 35.5µM* | ? | 17.8µM* | ? | -3.5% | -9.4%
C[C@H](NC(=O)c1nc[nH]c1C(=O)N[C@@H](Cc1ccccc1)C(=O)OCc1ccccc1)c1ccccc1 | 39.8µM* | 15.5% | -12.0% | -6.6% | -14.6% | -24.4%
Cc1c(-n2c(SC(C)C(=O)NC(N)=O)nc3ccccc3c2=O)c(=O)n(-c2ccccc2)n1C (centres undefined) | -2.2% | -1.6% | 2.6% | 3.8% | 4.2% | . | RECQ1 conf=0.5%;RECQ1 ADP FP=4.7%
CC12C=C(/C=C/C=C/c3ccccc3)C(C)(C1)C(/C=C/c1ccccc1)CC2=O (centres undefined) | -2.3%[11.5 µM] | . | . | ? | -9.0%[12.4 µM] | .
Cc1ccc(S(=O)(=O)NC(=O)c2cccc(Br)c2)cc1 | . | . | . | 17.8% | -5.7% | .
Cc1cn(C2OC(COC(=O)c3ccccc3)C(OC(=O)c3ccccc3)C2OC(=O)c2ccccc2)c(=O)[nH]c1=O (centres undefined) | i | 5.2% | -15.3% | 0.8% | -5.5% | .
SMILES | RECQ1 inh-1 | JMJD2E inh | L3MBTL1 inh | APEX1 inh | BLM inh | RECQ1 inh-2 | others
Cc1nc2ccc(N=NC3=C(O)CCCC3=O)cc2s1 | 1µM* | -2.0% | -8.2% | -4.8% | -8.4% | . | RECQ1 conf=21.5%[114 µM];RECQ1 ADP FP=-6.6%[91.9 µM]
CCc1ccc(N=C2NC(=O)CC(C(=O)Nc3ccc(OC)cc3)S2)cc1 (centres undefined) | . | . | . | . | -11.8% | .
O=C(C1CC1)N1CCN=C1SCc1cccc(F)c1 | ? | -3.1% | 4.9% | 5.5% | 3.1% | ?
O=C(Nc1ccc(Cl)c(Cl)c1)c1cccnc1 | . | . | 6.1%[2.29 µM] | 33.7% | -5.4% | .
O=C(c1coc(=O)c(Br)c1)N1CCC(C(O)(c2ccccc2)c2ccccc2)CC1 | -17.2% | ? | 3.1% | 2.0% | 4.1% | .
COc1ccc(C2Nc3ccccc3C(=O)N2Cc2ccccc2)cc1CSc1ccccn1 (centres undefined) | i | 1.6% | 7.2% | 0.8% | -5.9% | .
CC/C(=C/c1sc2ccc(C)cc2[n+]1CCCS(=O)(=O)[O-])SC | ? | -2.7% | . | -10.3% | -3.2% | -4.1%
O=C(O)C1C2CCC(O2)C1C(=O)NCc1ccncc1 (centres undefined) | -7.1% | 5.5% | 42.3% | 2.8% | -7.0% | .
CCCC1=NN2C(=N)/C(=C\c3cc(C)n(Cc4ccccc4)c3C)C(=O)N=C2S1 | i | ? | 1.4% | -4.2% | -7.7% | .
CC(C)N1C(=O)S/C(=C\c2ccc(-c3ccc(Cl)c(C(=O)O)c3)o2)C1=O | . | . | ? | -23.7% | 1.2% | .
Cc1ccc(C)n1-c1cccc(NC(=O)c2ccccc2)c1 | -3.7% | -2.6% | 3.6% | 1.5% | 1.6% | .

Source: PubChem BioAssay
